In all, about 5,500 compounds went through this assay and about 2,000 (36%) were called active. About 18% were inconclusive and are not listed. No stated cut-off is given here; in the data, active means normalized growth mostly below about 0.91 (no sharp cut-off); inconclusive means no clear call, values can overlap the other calls; inactive means mostly above about 0.92. The list shows a part of the results.
Assay: chemical genetic growth profiling, strain panel (AID 1159580);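 further: tested at 20 µM; growth read once vehicle control cultures reached saturation at 30 °C; 1 = growth at the plate median or of vehicle wells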
Conditions: growth OD

Measured: normalized growth

Fc1ccc([C@@H]2CCNC[C@H]2COc2ccc3c(c2)OCO3)cc1
inactive: S. cerevisiae deletion strains, locus YJR075W, strain HOC1, stronger effect = lower value 1.03 | S. cerevisiae deletion strains, locus YKL009W, strain mrt4, stronger effect = lower value 1.03 | S. cerevisiae deletion strains, locus YKL068W, stronger effect = lower value 1 | S. cerevisiae deletion strains, locus YKL085W, strain MDH1 (second series), stronger effect = lower value 0.991 | S. cerevisiae deletion strains, locus YKL085W, strain MDH1, stronger effect = lower value 0.991 | S. cerevisiae deletion strains, locus YKL160W, strain elf1, stronger effect = lower value 0.99 | S. cerevisiae deletion strains, locus YKL190W, strain CNB1, stronger effect = lower value 1.01 | S. cerevisiae deletion strains, locus YKR001C, strain vps1, stronger effect = lower value 1.02 | S. cerevisiae deletion strains, locus YKR026C, strain gcn3, stronger effect = lower value 1.01 | S. cerevisiae deletion strains, locus YKR091W, strain srl3, stronger effect = lower value 0.999 | S. cerevisiae deletion strains, locus YLL001W, strain dnm1, stronger effect = lower value 1 | S. cerevisiae deletion strains, locus YLL026W, stronger effect = lower value 0.998 | S. cerevisiae deletion strains, locus YLL041C, strain sdh2, stronger effect = lower value 1 | S. cerevisiae deletion strains, locus YLR027C, strain aat2, stronger effect = lower value 1 | S. cerevisiae deletion strains, locus YLR039C, strain RIC1, stronger effect = lower value 1.09 | S. cerevisiae deletion strains, locus YLR058C, strain SHM2, stronger effect = lower value 1.01 | S. cerevisiae deletion strains, locus YLR102C, strain apc9, stronger effect = lower value 1.02 | S. cerevisiae deletion strains, locus YLR113W, strain HOG1, stronger effect = lower value 0.995 | S. cerevisiae deletion strains, locus YLR221C, strain rsa3, stronger effect = lower value 1.01 | S. cerevisiae deletion strains, locus YLR258W, strain gsy2, stronger effect = lower value 1.01 | S. cerevisiae deletion strains, locus YLR262C, strain YPT6 (second series), stronger effect = lower value 1.08 | S. cerevisiae deletion strains, locus YLR262C, strain YPT6, stronger effect = lower value 1.09 | S. cerevisiae deletion strains, locus YLR268W, strain sec22, stronger effect = lower value 0.989 | S. cerevisiae deletion strains, locus YLR320W, strain mms22, stronger effect = lower value 0.984 | S. cerevisiae deletion strains, locus YLR330W, strain CHS5, stronger effect = lower value 1.01 | S. cerevisiae deletion strains, locus YLR342W, strain FKS1 (second series), stronger effect = lower value 1.06 | S. cerevisiae deletion strains, locus YLR342W, strain FKS1, stronger effect = lower value 0.996 | S. cerevisiae deletion strains, locus YLR357W, strain rsc2, stronger effect = lower value 0.998 | S. cerevisiae deletion strains, locus YLR370C, strain arc18, stronger effect = lower value 0.994 | S. cerevisiae deletion strains, locus YLR371W, strain rom2, stronger effect = lower value 1.01 | S. cerevisiae deletion strains, locus YLR384C, strain iki3, stronger effect = lower value 0.995 | S. cerevisiae deletion strains, locus YLR418C, strain cdc73, stronger effect = lower value 1.01 | S. cerevisiae deletion strains, locus YML016C, strain PPZ1, stronger effect = lower value 1.01 | S. cerevisiae deletion strains, locus YML032C, strain rad52, stronger effect = lower value 1.02 | S. cerevisiae deletion strains, locus YML120C, strain ndi1, stronger effect = lower value 0.991 | S. cerevisiae deletion strains, locus YML124C, strain tub3, stronger effect = lower value 1 | S. cerevisiae deletion strains, locus YMR058W, strain fet3, stronger effect = lower value 1 | S. cerevisiae deletion strains, locus YMR078C, strain ctf18, stronger effect = lower value 1.01 | S. cerevisiae deletion strains, locus YMR125W, strain sto1, stronger effect = lower value 0.999 | S. cerevisiae deletion strains, locus YMR129W, stronger effect = lower value 0.995 | S. cerevisiae deletion strains, locus YMR205C, strain PFK2, stronger effect = lower value 0.98 | S. cerevisiae deletion strains, locus YMR223W, strain ubp8, stronger effect = lower value 1.03 | S. cerevisiae deletion strains, locus YMR231W, strain pep5, stronger effect = lower value 1.01 | S. cerevisiae deletion strains, locus YMR263W, strain SAP30, stronger effect = lower value 1 | S. cerevisiae deletion strains, locus YMR307W, strain GAS1, stronger effect = lower value 1.13 | S. cerevisiae deletion strains, locus YNL067W, strain RPL9B, stronger effect = lower value 0.994 | S. cerevisiae deletion strains, locus YNL071W, strain lat1, stronger effect = lower value 1 | S. cerevisiae deletion strains, locus YNL128W, strain TEP1, stronger effect = lower value 1.02 | S. cerevisiae deletion strains, locus YNL153C, strain GIM3, stronger effect = lower value 0.979 | S. cerevisiae deletion strains, locus YNL183C, strain NPR1, stronger effect = lower value 1.01 | S. cerevisiae deletion strains, locus YNL209W, strain ssb2, stronger effect = lower value 1 | S. cerevisiae deletion strains, locus YNL233W, strain BNI4, stronger effect = lower value 1 | S. cerevisiae deletion strains, locus YNL248C, strain rpa49, stronger effect = lower value 1.02 | S. cerevisiae deletion strains, locus YNL250W, strain rad50, stronger effect = lower value 1 | S. cerevisiae deletion strains, locus YNL271C, strain bni1, stronger effect = lower value 1.02 | S. cerevisiae deletion strains, locus YNL298W, strain CLA4, stronger effect = lower value 1.01 | S. cerevisiae deletion strains, locus YNL307C, strain MCK1, stronger effect = lower value 1.03 | S. cerevisiae deletion strains, locus YNL322C, strain KRE1 (second series), stronger effect = lower value 1.01 | S. cerevisiae deletion strains, locus YNL322C, strain KRE1, stronger effect = lower value 1.01 | S. cerevisiae deletion strains, locus YNR049C, strain mso1, stronger effect = lower value 1 | S. cerevisiae deletion strains, locus YNR052C, strain pop2, stronger effect = lower value 1.02 | S. cerevisiae deletion strains, locus YOL006C, strain TOP1, stronger effect = lower value 1.06 | S. cerevisiae deletion strains, locus YOL012C, strain htz1 1.14 | S. cerevisiae deletion strains, locus YOL147C, strain pex11, stronger effect = lower value 1 | S. cerevisiae deletion strains, locus YOR001W, strain rrp6, stronger effect = lower value 0.983 | S. cerevisiae deletion strains, locus YOR061W, strain CKA2, stronger effect = lower value 1.01 | S. cerevisiae deletion strains, locus YOR069W, strain VPS5, stronger effect = lower value 1.01 | S. cerevisiae deletion strains, locus YOR070C, strain gyp1, stronger effect = lower value 1 | S. cerevisiae deletion strains, locus YOR080W, strain dia2, stronger effect = lower value 1 | S. cerevisiae deletion strains, locus YOR083W, strain WHI5, stronger effect = lower value 1.01 | S. cerevisiae deletion strains, locus YOR106W, strain vam3, stronger effect = lower value 1 | S. cerevisiae deletion strains, locus YOR136W, strain idh2, stronger effect = lower value 1.01 | S. cerevisiae deletion strains, locus YOR144C, strain elg1, stronger effect = lower value 1 | S. cerevisiae deletion strains, locus YOR184W, strain ser1, stronger effect = lower value 1.05 | S. cerevisiae deletion strains, locus YOR231W, strain MKK1, stronger effect = lower value 1.03 | S. cerevisiae deletion strains, locus YOR265W, strain rbl2, stronger effect = lower value 0.996 | S. cerevisiae deletion strains, locus YOR270C, strain vph1, stronger effect = lower value 0.905 | S. cerevisiae deletion strains, locus YOR290C, strain snf2, stronger effect = lower value 1.03 | S. cerevisiae deletion strains, locus YOR316C, strain cot1, stronger effect = lower value 1 | S. cerevisiae deletion strains, locus YPL051W, strain arl3, stronger effect = lower value 1 | S. cerevisiae deletion strains, locus YPL055C, strain LGE1, stronger effect = lower value 1.01 | S. cerevisiae deletion strains, locus YPL078C, strain atp4, stronger effect = lower value 1.01 | S. cerevisiae deletion strains, locus YPL106C, strain sse1, stronger effect = lower value 1.03 | S. cerevisiae deletion strains, locus YPL240C, strain hsp82, stronger effect = lower value 1.02 | S. cerevisiae deletion strains, locus YPL241C, strain CIN2, stronger effect = lower value 1.01 | S. cerevisiae deletion strains, locus YPL256C, strain CLN2, stronger effect = lower value 1.04 | S. cerevisiae deletion strains, locus YPR119W, strain clb2, stronger effect = lower value 1.01 | S. cerevisiae deletion strains, locus YPR141C, strain kar3, stronger effect = lower value 1 | S. cerevisiae deletion strains, locus YPR163C, strain tif3, stronger effect = lower value 1 | S. cerevisiae deletion strains, locus YPR167C, strain met16, stronger effect = lower value 1.01 | S. cerevisiae deletion strains, strain wtn01, stronger effect = lower value 0.998 | S. cerevisiae strains, strain wild type, stronger effect = lower value 1.02
